Source: PubChem BioAssay
Active and inactive are the calls of the source. Unless noted, no rule for the calls is given here.

Tests used:
[1] = compounds binding Alexa647 anti-His antibody – biochemical, small-molecule microarray, 635 nm fluorescence, artefact control for SMM control protein annotation, primary screen (AID 1128); details: higher = more signal;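 also: score merges feature fluorescence with signal-to-noise for each printed compound spot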
[2] = system: Human papillomavirus type 1a E7 protein (residues 1-88); assay: HPV1a E7 small-molecule binders, primary screen, biochemical, small-molecule microarray, residues 1-88, 635 nm (AID 1129); details: small-molecule microarray binding, fluorescence 635 nm; higher = more signal
[3] = biological target: Focal adhesion kinase 1 (Homo sapiens) (UniProt Q05397); assay: PTK2 protein binding on printed compound slides – biochemical, small-molecule microarray, 635/667 nm fluorescence, BSA, DTT, primary screen (AID 1130); details: 635 nm fluorescence, higher = more signal;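 also: composite of spot emission at 667 nm and signal to noise over triplicate slides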
Chain of Focal adhesion kinase 1 (Homo sapiens) (Q05397 whole entry, looked up): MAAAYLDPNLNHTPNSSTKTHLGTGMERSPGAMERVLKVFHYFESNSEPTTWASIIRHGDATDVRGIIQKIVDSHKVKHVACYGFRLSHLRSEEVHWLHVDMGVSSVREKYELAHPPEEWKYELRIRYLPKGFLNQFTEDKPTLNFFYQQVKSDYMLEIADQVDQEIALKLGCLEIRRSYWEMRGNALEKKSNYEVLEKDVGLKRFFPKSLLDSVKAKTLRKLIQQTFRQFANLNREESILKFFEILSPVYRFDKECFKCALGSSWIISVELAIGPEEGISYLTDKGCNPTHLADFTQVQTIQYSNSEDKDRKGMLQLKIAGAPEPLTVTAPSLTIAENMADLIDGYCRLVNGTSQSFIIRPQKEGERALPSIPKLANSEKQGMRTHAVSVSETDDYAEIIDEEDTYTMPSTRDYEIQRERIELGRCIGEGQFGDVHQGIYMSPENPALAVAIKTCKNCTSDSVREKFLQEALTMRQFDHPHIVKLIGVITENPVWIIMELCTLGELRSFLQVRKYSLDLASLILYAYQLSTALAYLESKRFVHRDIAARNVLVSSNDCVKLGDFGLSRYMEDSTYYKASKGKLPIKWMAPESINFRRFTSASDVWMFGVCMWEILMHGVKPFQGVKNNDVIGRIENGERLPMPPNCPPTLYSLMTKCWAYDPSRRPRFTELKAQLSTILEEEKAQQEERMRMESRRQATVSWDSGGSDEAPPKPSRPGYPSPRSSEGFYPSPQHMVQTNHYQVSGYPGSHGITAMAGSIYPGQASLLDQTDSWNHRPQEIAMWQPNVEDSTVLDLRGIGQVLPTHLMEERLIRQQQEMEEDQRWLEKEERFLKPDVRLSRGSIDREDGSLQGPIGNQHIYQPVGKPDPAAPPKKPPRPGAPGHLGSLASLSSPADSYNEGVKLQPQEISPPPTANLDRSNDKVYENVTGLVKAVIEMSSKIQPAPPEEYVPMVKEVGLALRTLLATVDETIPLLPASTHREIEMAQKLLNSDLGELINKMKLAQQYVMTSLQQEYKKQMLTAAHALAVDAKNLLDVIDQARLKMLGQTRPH

[4] = system: Fibrinogen (Alexa647-labelled); assay: Alexa647-fibrinogen binding to printed small molecules – biochemical, small-molecule microarray, 635/667 nm fluorescence, artefact control for SMM control-protein annotation, profiling panel (AID 1131); details: fibrinogen-A647 binding fluorescence, higher = more signal;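 also: z-score merges 667 nm fluorescence with per-spot signal-to-noise over triplicate slides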
[5] = biological target: Follistatin (Homo sapiens) (UniProt P19883); assay: FST protein binding to printed compounds – biochemical, small-molecule microarray, 635/667 nm fluorescence, primary screen (AID 1132); details: 635 nm fluorescence, higher = more signal
Chain of Follistatin (Homo sapiens) (P19883 whole entry, looked up): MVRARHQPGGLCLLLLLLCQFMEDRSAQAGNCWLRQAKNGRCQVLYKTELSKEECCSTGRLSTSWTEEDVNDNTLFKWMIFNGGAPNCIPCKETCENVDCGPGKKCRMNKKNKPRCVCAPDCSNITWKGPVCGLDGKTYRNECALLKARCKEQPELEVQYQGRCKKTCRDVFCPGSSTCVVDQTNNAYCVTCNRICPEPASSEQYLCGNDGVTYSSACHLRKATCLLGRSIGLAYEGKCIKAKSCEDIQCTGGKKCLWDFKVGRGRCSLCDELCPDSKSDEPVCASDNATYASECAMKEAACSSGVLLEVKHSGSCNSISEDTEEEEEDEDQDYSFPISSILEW

[6] = biological target: Fibroblast growth factor 2 (Homo sapiens) (UniProt P09038); assay: basic fibroblast growth factor binding to printed compounds – biochemical, small-molecule microarray, 635/667 nm fluorescence, primary screen (AID 1133); details: FGF2, fluorescence 635/667, higher = more signal
Chain of Fibroblast growth factor 2 (Homo sapiens) (P09038 whole entry, looked up): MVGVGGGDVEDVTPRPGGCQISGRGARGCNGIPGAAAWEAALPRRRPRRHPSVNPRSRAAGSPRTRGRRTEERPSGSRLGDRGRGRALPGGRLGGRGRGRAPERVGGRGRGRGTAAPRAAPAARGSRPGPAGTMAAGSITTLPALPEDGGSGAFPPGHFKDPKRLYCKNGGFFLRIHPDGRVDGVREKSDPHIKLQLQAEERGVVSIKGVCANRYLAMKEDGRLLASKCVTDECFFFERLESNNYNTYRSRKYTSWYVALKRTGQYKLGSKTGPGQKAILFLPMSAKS

[7] = JC-1 mitochondrial potential readout, lung cancer cells – cell-based, A549, JC-1 fluorescence, basal, 24 h, 100 nL, profiling panel (AID 1138); details: higher = more signal;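 also: A549 lung adenocarcinoma cells under basal conditions with no added stimulus; test concentration not given here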
Lefty1 = Lefty1 protein binding to printed compounds – biochemical, small-molecule microarray, 635/667 nm fluorescence, primary screen (AID 1139); details: fluorescence 635/667, higher = more signal
[8] = system: wheat germ agglutinin (Triticum aestivum), Alexa647-labelled; assay: Alexa647-WGA lectin binding to printed small molecules – biochemical, small-molecule microarray, 635/667 nm fluorescence, artefact control for SMM control-protein annotation, profiling panel (AID 1140); details: WGA-A647 binding, 635 nm fluorescence, higher = more signal;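 also: score merges 667 nm feature emission with signal to noise over triplicate slides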
[9] = biological target: Luciferin 4-monooxygenase (Photinus pyralis) (UniProt P08659); assay: inhibition of purified Photinus pyralis luciferase – biochemical, luminescence, purified enzyme, 2006 set, primary screen (AID 1141); details: purified firefly luciferase, SteadyGlo luminescence, 30 min; higher = more signal, called active from +8 up or from −8 down;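 also: cell-free assay with purified firefly luciferase at 100 ng per well in PBS; test concentration not given here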
Chain of Luciferin 4-monooxygenase (Photinus pyralis) (P08659 whole entry, looked up): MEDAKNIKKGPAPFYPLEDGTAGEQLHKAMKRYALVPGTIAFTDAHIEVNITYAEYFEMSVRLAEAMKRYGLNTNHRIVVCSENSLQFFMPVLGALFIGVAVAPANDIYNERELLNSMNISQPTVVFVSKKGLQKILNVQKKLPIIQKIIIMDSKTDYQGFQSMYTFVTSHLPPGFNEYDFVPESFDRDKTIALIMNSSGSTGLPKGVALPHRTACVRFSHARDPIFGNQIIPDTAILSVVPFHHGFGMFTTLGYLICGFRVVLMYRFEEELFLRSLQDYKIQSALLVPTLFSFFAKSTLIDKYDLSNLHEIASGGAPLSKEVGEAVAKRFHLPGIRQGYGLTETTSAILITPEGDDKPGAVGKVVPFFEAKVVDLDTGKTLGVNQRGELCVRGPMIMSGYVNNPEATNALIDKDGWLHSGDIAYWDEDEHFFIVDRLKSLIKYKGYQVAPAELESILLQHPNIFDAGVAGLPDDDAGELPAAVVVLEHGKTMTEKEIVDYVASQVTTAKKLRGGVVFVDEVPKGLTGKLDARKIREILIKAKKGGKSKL

[10] = system: Wnt5a (protein binding on small-molecule microarray); assay: small molecules binding Wnt5a protein – biophysical, small-molecule microarray, 635/667 nm fluorescence, primary screen (AID 1142); details: 635 nm fluorescence, higher = more signal;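 also: fluorescence read at 667 nm with signal to noise per printed feature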
[11] = ATP-based viability of Huh7 replicon cells – cell-based, CellTiter-Glo luminescence, basal, 48 h, cytotoxicity control for HCV replication inhibitor project, primary screen (AID 1143); details: higher = more signal, called active from +8 up or from −8 down;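 also: Huh7 hepatoma cells carrying a hepatitis C replication reporter with no stimulus; test concentration not given here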
[12] = Pseudomonas biofilm growth suppression – PAO1 strain, BacTiter-Glo luminescence, LB-PBS, primary screen (AID 1144); details: P. aeruginosa PAO1 biofilm, 12 h, higher = more signal
[13] = basal CRE-LacZ reporter activity in PC12 – cell-based, unstimulated, primary screen (AID 1145); details: no forskolin, luminescence, 4.5 h, higher = more signal, called active from +8 up or from −8 down
[14] = forskolin-driven CRE-LacZ activity in PC12 – cell-based, CRE-LacZ reporter, forskolin-stimulated, primary screen (AID 1146); details: luminescence, 4.5 h, higher = more signal, called active from +8 up or from −8 down;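 also: PC12 cells with 6xCRE LacZ reporter stimulated by forskolin 10 µM; beta-galactosidase reporter signal reflecting CREB driven transcription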
[15] = biological target: Streptavidin (Streptomyces avidinii) (UniProt P22629); assay: compounds binding control protein streptavidin – biophysical, small-molecule microarray, 635/667 nm fluorescence, artefact control for SMM compound annotation, primary screen (AID 1147); details: higher = more signal;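 also: signal reflects streptavidin binding to arrayed compounds as a control protein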
Chain of Streptavidin (Streptomyces avidinii) (P22629 whole entry, looked up): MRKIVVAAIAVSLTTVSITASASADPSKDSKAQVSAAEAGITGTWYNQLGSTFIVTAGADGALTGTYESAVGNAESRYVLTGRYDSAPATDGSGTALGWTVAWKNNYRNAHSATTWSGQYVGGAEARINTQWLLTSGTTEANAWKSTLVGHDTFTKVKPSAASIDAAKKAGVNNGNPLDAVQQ

[16] = probe aInhba binding on compound microarray – biochemical, small-molecule microarray, 635/667 nm fluorescence, primary screen (AID 1148); details: higher = more signal;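 also: score merges 667nm spot fluorescence with signal-to-noise for antibody binding to printed compounds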
Torsin-1A (Homo sapiens) [17] = biological target: Torsin-1A (Homo sapiens) (UniProt O14656); assay: TOR1A wild-type binding on microarray – cell lysate, small-molecule microarray, lysate, 635/667 nm, primary screen (AID 1149); details: COS7 hTOR1A-WT lysate, 635 nm fluorescence, higher = more signal
Chain of Torsin-1A (Homo sapiens) (O14656 whole entry, looked up): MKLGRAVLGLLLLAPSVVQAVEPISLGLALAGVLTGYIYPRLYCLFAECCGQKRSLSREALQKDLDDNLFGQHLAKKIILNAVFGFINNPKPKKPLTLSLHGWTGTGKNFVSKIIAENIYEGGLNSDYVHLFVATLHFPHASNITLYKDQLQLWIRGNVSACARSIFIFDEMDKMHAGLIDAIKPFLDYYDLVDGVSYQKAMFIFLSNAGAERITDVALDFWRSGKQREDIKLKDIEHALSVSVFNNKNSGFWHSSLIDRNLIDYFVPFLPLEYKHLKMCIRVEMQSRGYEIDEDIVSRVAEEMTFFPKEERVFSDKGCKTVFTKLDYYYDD

Torsin-1A (Homo sapiens) [18] = biological target: Torsin-1A (Homo sapiens) (UniProt O14656); assay: torsin A mutant lysate binding on microarrays – cell lysate, small-molecule microarray, COS7 lysate, 635/667 nm fluorescence, primary screen (AID 1150); details: COS7 hTOR1A mutant lysate, 635 nm fluorescence, higher = more signal;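 also: score pools 667 nm emission and signal to noise measuring lysate protein binding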
[19] = system: Sonic hedgehog protein (Shh); assay: Sonic hedgehog microarray binding compounds – biochemical, small-molecule microarray, 635/667 nm fluorescence, primary screen (AID 1151); details: 635 nm fluorescence, higher = more signal;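 also: Shh protein binding to compounds spotted on small-molecule microarray slides; score combines spot fluorescence intensity with signal-to-noise across triplicate slides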

SMILES	composite z-score [1]	composite z-score [2]	composite z-score [3]	composite z-score [4]	composite z-score [5]	composite z-score [6]	z-score [7]	composite z-score (Lefty1)	composite z-score [8]	z-score [9]	composite z-score [10]	z-score [11]	z-score [12]	z-score [13]	z-score [14]	composite z-score [15]	composite z-score [16]	composite z-score (Torsin-1A (Homo sapiens) [17])	composite z-score (Torsin-1A (Homo sapiens) [18])	composite z-score [19]
CCCC=C(CCC)[C@@H](NP(=O)(c1ccccc1)c1ccccc1)c1ccc(C(F)(F)F)cc1	0.74	0.811	0.666	0.47	-0.683	-0.265	0.365	0.57	0.255	2.55 (inactive)	0.71	-0.407 (inactive)	0.592 (inactive)	0.0041 (inactive)	0.0568 (inactive)	0.0838	-0.0833	0.316	0.0932	-0.395
C=CC[C@@]1(C(=O)N2CCCCC2)N=C(c2ccc(OCCCO)cc2)O[C@@H]1c1ccccc1	2.8	1.2	1.58	0.935	0.939	0.0286	1.9	-0.034	1.08	-0.952 (inactive)	0.18	-3.63 (inactive)	0.222 (inactive)	1.5 (inactive)	-0.134 (inactive)	0.0319	0.411	0.521	1.22	-0.229
C[C@]1(C(=O)NCCN2CCOCC2)c2ccccc2C(=O)N(Cc2ccc(OC(F)(F)F)cc2)[C@H]1c1ccc(CO)cc1	2.24	0.634	-0.108	0.915	0.536	-0.38	1.68	-0.355	0.55	-0.0852 (inactive)	-0.333	-0.653 (inactive)	-0.67 (inactive)	-0.412 (inactive)	-0.51 (inactive)	-0.152	-0.101	0.816	0.853	-0.704
Cc1ccc(F)cc1S(=O)(=O)N[C@@H]1CCN(Cc2ccc(OC(C)C)cc2)C1	0.111	-1.37	-0.425	-0.907	-0.235	0.47	1.14	-0.177	-1.28	0.0358 (inactive)	-0.0943	-3.86 (inactive)	0.816 (inactive)	1.76 (inactive)	0.524 (inactive)	-0.293	-0.341	0.277	0.719	-0.0003
CCOC(=O)C[C@H]1[C@H](OC(=O)c2ccc(-c3ccccc3)cc2)[C@@H](NC(=O)c2ccc3ccccc3n2)c2cc(OCCCO)ccc2N1C(=O)c1ccccc1	1.14	1	0.059	0.702	0.779	0.736	-0.332	0.815	0.262	0.371 (inactive)	0.111	-0.727 (inactive)	0.306 (inactive)	-0.477 (inactive)	-0.169 (inactive)	0.968	0.109	0.448	0.397	0.861
O=C(O)[C@]1(Cc2ccccc2)N=C(c2ccc(OCCCO)cc2)O[C@@H]1c1ccccc1	1.03	-0.0591	0.136	-0.0288	-0.431	-0.846	-0.069	-0.296	-0.218	0.779 (inactive)	-0.159	-1.14 (inactive)	0.534 (inactive)	-0.445 (inactive)	-0.471 (inactive)	-0.423	-0.119	-0.639	-0.411	-1.78
CC(C)(C)OC(=O)CC[C@@]1(C(=O)O)N=C(c2ccc(OCCCO)cc2)O[C@@H]1c1ccccc1	1.52	0.716	-0.219	0.506	0.0761	-0.228	-0.161	-0.643	-0.0131	0.383 (inactive)	-0.181	-0.97 (inactive)	-0.335 (inactive)	-0.94 (inactive)	-0.374 (inactive)	0.0425	0.0154	0.961	0.694	-0.736
CC(C)(C)OC(=O)CC[C@]1(C(=O)NCCN2CCOCC2)N=C(c2ccc(OCCCO)cc2)O[C@H]1c1ccccc1N=[N+]=[N-]	2.11	1.15	0.782	1.04	0.283	-0.104	0.669	-0.595	1.33	-10.8 (active)	0.191	-0.616 (inactive)	0.145 (inactive)	0.872 (inactive)	-0.55 (inactive)	0.615	0.367	0.0272	1.28	-0.299
COC(=O)c1c(CC[C@@H](CO)NC(=O)N[C@H](Cn2cc(-c3ccccc3C)nn2)C(C)C)oc(C(C)=O)c1C(=O)OC	0.0233	-0.0523	0.14	0.335	-0.505	-0.37	-0.704	-0.0683	0.567	0.379 (inactive)	-0.338	-2.66 (inactive)	-0.673 (inactive)	1.5 (inactive)	-0.644 (inactive)	-0.0581	-0.003	-0.123	-0.171	-0.272
